Experimental data taken from PubChem BioAssay (NCI).
Compounds without any hit were thinned out: in the full panel of roughly 83,000, 20% have a hit.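 Note: values are percent growth. 100 is the growth of untreated cells, values between 100 and 0 indicate rising inhibition; between -100 and 0 indicates cell death.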 Values without a mark were called inactive. Calls of active or inactive are those of the source. The calls were made as follows: active = growth percent below 10; inactive = the rest.

What was measured:
Experiment in all cases: NCI-60 one-dose screen, 48 h (100 = growth as untreated, 0 = no growth, -100 = all killed)
Conditions in all cases: 10 µM unless noted
DU-145 prostate = test system: DU-145 prostate
K-562 leukemia = test system: K-562 leukemia
MALME-3M melanoma = test system: MALME-3M melanoma
MDA-MB-231 breast = test system: MDA-MB-231 breast
RXF 393 renal = test system: RXF 393 renal
SF-268 CNS = test system: SF-268 CNS
SF-295 CNS = test system: SF-295 CNS
SF-539 CNS = test system: SF-539 CNS
UACC-257 melanoma = test system: UACC-257 melanoma
M14 melanoma = test system: M14 melanoma
HT29 colon = test system: HT29 colon
SNB-75 CNS = test system: SNB-75 CNS
SNB-19 CNS = test system: SNB-19 CNS
U251 CNS = test system: U251 CNS
PC-3 prostate = test system: PC-3 prostate
UACC-62 melanoma = test system: UACC-62 melanoma
LOX IMVI melanoma = test system: LOX IMVI melanoma
SK-MEL-28 melanoma = test system: SK-MEL-28 melanoma
SK-MEL-5 melanoma = test system: SK-MEL-5 melanoma
HCT-15 colon = test system: HCT-15 colon

SMILES	growth (DU-145 prostate)	growth (K-562 leukemia)	growth (MALME-3M melanoma)	growth (MDA-MB-231 breast)	growth (RXF 393 renal)	growth (SF-268 CNS)	growth (SF-295 CNS)	growth (SF-539 CNS)	growth (UACC-257 melanoma)	growth (M14 melanoma)	growth (HT29 colon)	growth (SNB-75 CNS)	growth (SNB-19 CNS)	growth (U251 CNS)	growth (PC-3 prostate)	growth (UACC-62 melanoma)	growth (LOX IMVI melanoma)	growth (SK-MEL-28 melanoma)	growth (SK-MEL-5 melanoma)	growth (HCT-15 colon)
COc1cccc(C2CC(=O)Nc3cc4c(cc32)OCO4)c1OC (stereo not drawn)	103%	83.1%	93.1%	97.3%	87%	101%	84.9%	88.5%	99.4%	115%	90.6%	76.3%	101%	85.6%	94.2%	96.1%	96.5%	111%	–	–
CCCCC(CCCC)(S(=O)(=O)CC)S(=O)(=O)CC	107%	101%	99.8%	119%	98.9%	109%	100%	101%	101%	101%	105%	98.4%	105%	–	–	106%	102%	115%	98%	–
COc1nc2c(cc1S(=O)(=O)c1ccccc1)CCc1c-2cnn1-c1cccc(Cl)c1	97%	61.4%	78.7%	89.7%	76.7%	87.2%	80.2%	81.7%	78.7%	83.4%	54.9%	85.5%	98.2%	–	–	71.2%	93.9%	86.4%	88%	–
CC1SC(c2cccc(Oc3ccccc3)c2)N(CCc2cccs2)C1=O (stereo not drawn)	-6.09% (active)	9.44% (active)	-72.7% (active)	-47.5% (active)	-90.6% (active)	-5.54% (active)	-35.6% (active)	-82.3% (active)	-45.1% (active)	-74% (active)	-24.7% (active)	-11.7% (active)	11.9%	-25.7% (active)	–	-71.1% (active)	-100% (active)	-57% (active)	-100% (active)	–
O=C(NCc1ccc(F)cc1)C1CN(c2ccc(Cl)cc2)N(c2ccc(Cl)cc2)C1=O (stereo not drawn)	85.3%	23.3%	60%	84.3%	65.5%	65%	42.5%	87.6%	76.3%	–	25.6%	36.7%	78.1%	56.6%	61.9%	42%	72.3%	74.9%	52.9%	45.1%
COc1ncc(F)c(OC)n1	110%	100%	103%	115%	105%	104%	97.7%	107%	101%	102%	104%	89.1%	111%	–	92.2%	106%	102%	107%	97.5%	–
Cc1ccc(N=c2nc3sc4c(C)ccc(C)c4n3c(N)c2C#N)cc1	105%	88.6%	125%	93.9%	124%	92.6%	91.1%	99.1%	–	102%	104%	92.1%	–	96.1%	–	77.9%	99.4%	105%	–	104%
CC[Si](CC)(CC)OC1[C@@H](O[Si](CC)(CC)CC)[C@@H](CNC(=O)NC)O[C@H]1n1cnc2c(NC(=O)Nc3ccccc3)ncnc21 (stereo partly drawn)	89.3%	15.9%	63.2%	97.4%	116%	67.5%	59%	99%	–	99.9%	–	78.1%	–	82.8%	11.2%	73%	93.7%	104%	95.1%	86.2%
Brc1ccccc1Nc1ccc2nnc(-c3ccncc3)n2n1	113%	46.9%	99.7%	108%	101%	99.4%	–	104%	106%	101%	109%	93.9%	100%	102%	102%	108%	92.5%	99%	104%	80.6%
COc1cccc2c(=O)c3c(sc12)c(NCCN(C)C)nc1ccccc13	3.35% (active)	-60.5% (active)	36.7%	12.3%	3.02% (active)	20.7%	36%	22.5%	29.3%	–	3.18% (active)	-5.46% (active)	36.6%	-28.1% (active)	23%	57%	-2.57% (active)	43.9%	32.9%	–
NC1=NC(c2ccccc2OS(=O)(=O)c2ccc(Br)cc2)n2c(nc3ccccc32)N1 (stereo not drawn)	109%	74.4%	104%	80.1%	109%	95.1%	99.1%	96%	96.8%	–	–	80.2%	98.1%	86.9%	80.1%	82.7%	–	102%	91%	102%
CCOC(=O)C1=C(C)N2C(=NC3=C(CCCC/C3=C\c3ccccc3)C2c2ccccc2)S1 (stereo not drawn)	105%	99.2%	86.7%	107%	88.3%	99.2%	74%	99.3%	–	95.9%	84.4%	96.9%	–	98.3%	87.6%	85.5%	100%	98%	–	96.9%
COc1ccc(-n2c(SCc3cc(OC)c(OC)c(OC)c3)nc3ccc(C)cc3c2=O)c(OC)c1	4.58% (active)	14.4%	25.5%	44.8%	19.6%	44.1%	6.35% (active)	20%	–	11.2%	11.3%	29.6%	–	24.9%	8.75% (active)	24.3%	31.6%	40.8%	17.6%	23.7%
CC(C)OC1=C(Cl)C(=O)c2ccccc2C1=O	119%	22.8%	111%	85.6%	99.6%	93.5%	–	38.4%	89.6%	97.8%	113%	75.8%	90.1%	57.4%	69.1%	–	86.5%	101%	96.8%	51.4%
COc1ccc(C2OCC(C)(C)CO2)cc1OC	107%	101%	107%	103%	88%	101%	–	104%	87.5%	113%	109%	102%	112%	94.8%	95%	99.9%	95.2%	121%	96.5%	106%
O=C(NCc1ccco1)C1CCN(S(=O)(=O)c2ccc(Cl)cc2)CC1	-18.5% (active)	13.9%	54.6%	68.9%	85.1%	37.1%	–	80.9%	86.5%	72.4%	83.2%	72.2%	84.3%	83%	-43.6% (active)	69.8%	77.1%	85.5%	75.7%	70.6%
CC(C)(C)[Si](C)(C)OC1[C@@H](CNC(=O)NC(=O)CCl)O[C@@H](n2cnc3c(N)ncnc32)[C@H]1O[Si](C)(C)C(C)(C)C (stereo partly drawn)	23%	-33.9% (active)	-67.3% (active)	-76.8% (active)	-13.3% (active)	-76.6% (active)	-57.4% (active)	15%	–	23.3%	-74.7% (active)	50%	–	-81% (active)	-83% (active)	-75% (active)	-91.3% (active)	-14.4% (active)	90.6%	-72.8% (active)
